This passage reports activity change results from PubChem BioAssay AID1224865 (Sanford-Burnham Center for Chemical Genomics, 2016).

The structures appear in SMILES notation. Hit rate of the full screen: of about 360,000 compounds, about 1,100 (0.31%) were called active. The full list was thinned out, with actives kept by preference. Values without a mark were called inactive. Rule as the data show it: active = activity change above about 30% (passing the limit was not always enough); inactive = the rest.

For this assay, the target named is Hepatocyte nuclear factor 4-alpha (Homo sapiens) (UniProt P41235). Put plainly: HNF4-alpha DNA association modulation – biochemical, fluorescence polarization, FITC-DNA, primary screen (AID 1224865). To be noted: HNF4a-FITC DNA binding, 1 h, at 10 µM, hits give high values. In general terms: In fluorescence polarisation assays a small probe gives low polarisation when free and higher when bound to something large.
Chain of Hepatocyte nuclear factor 4-alpha (Homo sapiens) (P41235 whole entry, looked up): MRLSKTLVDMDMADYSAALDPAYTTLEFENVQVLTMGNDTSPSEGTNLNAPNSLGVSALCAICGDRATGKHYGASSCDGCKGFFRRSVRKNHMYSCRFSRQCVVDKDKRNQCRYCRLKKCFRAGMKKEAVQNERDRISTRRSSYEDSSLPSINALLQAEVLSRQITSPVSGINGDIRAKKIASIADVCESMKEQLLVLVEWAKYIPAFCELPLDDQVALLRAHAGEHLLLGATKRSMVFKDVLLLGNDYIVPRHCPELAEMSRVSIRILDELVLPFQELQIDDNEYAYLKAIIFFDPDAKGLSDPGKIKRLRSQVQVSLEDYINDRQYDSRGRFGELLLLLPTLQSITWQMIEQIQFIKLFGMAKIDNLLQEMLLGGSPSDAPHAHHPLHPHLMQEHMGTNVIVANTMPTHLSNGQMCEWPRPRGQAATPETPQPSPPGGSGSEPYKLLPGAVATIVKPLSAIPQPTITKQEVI
For the molecule `c1ccc2cc3[nH]c(CN4CCCCC4)nc3cc2c1`, the activity change was 33.4% (active).

Turning to `Cc1cc(NC(=O)CSc2nccn2-c2ccc([N+](=O)[O-])cc2)no1`, the activity change was 35.4% (active).

Turning to `O=C(/C=C/c1ccc([N+](=O)[O-])o1)NNC(=O)c1ccc(F)cc1`, the activity change is 0.84%.

With `O=C(COC(=O)CSc1ccccc1)Nc1ccc(F)cc1F`, the activity change was -1.87%.

For the molecule `Cc1ccc(CNC(=O)c2cccc3c2C(=O)c2ccc(N4CCC(C)CC4)cc2S3(=O)=O)cc1`, the activity change was 45.8% (active).

Regarding `CCCC(O)(CCC)C(=O)NN(C(=O)CCl)c1cccc(C)c1`, the activity change is 0.04%.

In the case of `Cn1c2ccccc2c2cc(/C=C(\NC(=O)c3ccccc3)C(=O)NCC(=O)O)ccc21`, the activity change is 43.6% (active).

Regarding `Cc1ccc(C(=O)OCC(=O)NC2CCCCCCC2)cc1C`, the activity change is -0.78%.

`O=C(NCc1ccccc1)C1CNCC(C(=O)NCc2ccccc2)C1` (stereo not given): the activity change was -1.7%.

On to `Cc1ccc(S(=O)(=O)N2CCC(C)CC2)cc1C(=O)NCc1ccccn1`, for which the activity change was 0.82%.

For the molecule `COc1ccc(-c2cc(C(F)(F)F)nc(S(C)(=O)=O)n2)cc1OC`, the activity change is -0.66%.

Consider `CC1(C)C/C(=C(/C#N)C(N)=O)CCO1`, for which the activity change is -0.48%.

Regarding `COc1ccc2oc(N)nc2c1`, the activity change was 0.82%.

As to `O=S(=O)(Cc1ccccc1)c1nc2ccccc2n1Cc1ccccn1`, the activity change is -0.31%.

Turning to `COC(=O)c1ccc(C(=O)OC)c(NC(=S)N2CCN(c3ccc(F)cc3)CC2)c1`, the activity change was -1.17%.

Consider `Cc1nc(SCC(=O)N2CCc3ccccc3C2)c2c(C)c(C)sc2n1`, for which the activity change was -0.31%.

`CN(C)c1ccc(/C=C2\NC(=S)N(Cc3ccccc3)C2=O)cc1`: the activity change is 128%.

With `O=C(COC(=O)/C=C/c1ccc(S(=O)(=O)N2CCCCCC2)cc1)NCc1ccccc1Cl`, the activity change was -2.22%.

`N#Cc1ccccc1NC(=O)COc1c(Br)cc(Br)c2cccnc12`: the activity change is -0.16%.

Consider `CN1/C(=c2/s/c(=C3/C(=O)N(c4ccccc4)NC3=Nc3ccccc3)n(C)c2=O)C(C)(C)c2ccccc21`, for which the activity change was 66.2% (active).

`CCN(/N=C/c1ccc(N(C)C)cc1)c1nc2ccccc2[nH]1`: the activity change is -0.96%.

For `COc1ccccc1N1CCN(C(=O)C(=O)N/N=C/c2ccccc2F)CC1`, the activity change is -1.71%.

Turning to `CC1C(=O)N2CCCc3cc(S(=O)(=O)NCc4ccc(F)cc4)cc1c32` (stereo not given), the activity change was -0.59%.

Take `O=C(CC1Nc2ccccc2NC1=O)Nc1ccccc1` (stereo not given): the activity change is 7.95%.

Regarding `Cc1cccc(NC(=O)c2ccc(S(=O)(=O)N(C)CC3CCCO3)cc2)c1C` (stereo not given), the activity change was -0.21%.
